# Several values for one entry are separate records, joined by “and”; a condition that tells them apart may be missing. Equal entries are not always repeated.
# Tests used:
# Assay type in all cases: functional
# [1] = system: Plasmodium falciparum; assay: GSK_TCMDC: Inhibition of Plasmodium falciparum 3D7 in whole red blood cells, using parasite LDH activity as an index of growth. Test compounds present at 2uM
# [2] = system: Plasmodium falciparum; assay: GSK_TCMDC: Inhibition of Plasmodium falciparum Dd2 in whole red blood cells, using parasite LDH activity as an index of growth. Test compounds present at 2uM
# [3] = system: HepG2; assay: GSK_TCMDC: Percent inhibition of human HepG2 cell line. Test compounds present at 10uM.
SMILES,Inhibition [1],Inhibition [2],Inhibition [3]
CC(=O)N(Cc1ccc(-c2ccc(CNCCc3ccccc3)cc2)cc1)C1CCN(Cc2ccccc2)CC1.O=C(O)C(F)(F)F,95%,15%,45%
COCCNCc1cccc(-c2ccccc2CN(C(=O)Nc2ccccc2)C2CCN(Cc3ccccc3)CC2)c1.O=C(O)C(F)(F)F,96%,51%,30%
COC(=O)c1sccc1NC(=S)NC1CCC(CN2CCC(c3c[nH]c4ccccc34)CC2)CC1 (stereo not drawn),97% and 100%,49% and 54%,34% and 25%
CC(=O)Nc1ccc2[nH]cc(C3CCN(CC4CCN(C(=O)/C=C/c5ccc(Cl)c(Cl)c5)CC4)CC3)c2c1,96%,41%,10%
O=C(NC1CCC(CN2CCC(c3c[nH]c4ccccc34)CC2)CC1)c1cn(Cc2ccccc2)c2ccccc12 (stereo not drawn),91%,48%,84%
COC(=O)c1ccc(CC(C)NCC(O)c2cccc(Cl)c2Cl)cc1.Cl (stereo not drawn),98%,98%,0%

# — ChEMBL document CHEMBL1157539, “Thousands of chemical starting points for antimalarial lead identification” (Nature, 2010)
